Screens from PubChem BioAssay.
This is a sample that favours compounds with a hit; in the whole collection about 2.8% have one here.
HIF-2a inh: blocks HIF-2a reporter activity | actives 0.72% (n = 360,000) | AID 624352 | inhibition, % at 18.8 µM | 786-0 RCC cells HIF-2a reporter, luciferase luminescence, overnight;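 active means inhibition of the luminescence signal of 40% or more relative to plate controls, in a single-dose primary screen at 18.75 µM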
CF NFkB inh: inhibitors of cystic fibrosis induced NF-kB; inhibition, % at 5 µM; AID 588850; actives 0.86% (n = 360,000); KKLEB NF-kB-GFP reporter, PAF-induced, GFP fluorescence overnight;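 active means at least 50% inhibition at 5 µM, scaled per plate between neutral and stimulator controls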;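 further: PAF is a Pseudomonas aeruginosa culture filtrate used as stimulus; plate controls were PAF-stimulated DMSO wells for no effect and unstimulated DMSO wells for full effect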
Peg3 prom inh-1: inhibitors of Peg3 promoter | AID 588405 | actives 1.7% (n = 360,000) | HeLa PEG-Prom luciferase reporter, luminescence, overnight | inhibition, % at 20 µM;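 active means inhibition of at least 50% at 20 µM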
MITF TRPM1 inh: inhibitors of MITF-driven TRPM1 promoter in melanoma cells; SK-MEL-5 TRPM1 promoter luciferase, 24 h; inhibition, % at 12.5 µM; actives 0.83% (n = 330,000);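 active means mean inhibition across replicates of 60% or more, whatever share of single replicates reaches that level; inconclusive means some that reach 60%, reason not given; inactive means mean inhibition across replicates below 60%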
Shn3 inh set2: reduces Shn3 3'UTR luciferase signal in osteoblasts; Clone20 osteoblast Shn3 3'UTR firefly luciferase, 24 h; inhibition, % at 12.5 µM; actives 0.52% (n = 360,000); AID 588674;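 active means mean inhibition of at least 75% with every replicate also reaching 75%; inconclusive means mean inhibition at least 75% but some replicate below; inactive means mean inhibition below 75%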;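 further: 0% = median of neutral control wells and 100% = pilot-screen positive control compound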
KKLEB cytotox: counter-screen for CF NF-kB inhibitors: cytotoxicity; actives 0.36% (n = 360,000); activity change (cytotoxicity), % at 5 µM; KKLEB CF airway cells viability, ATPlite luminescence, overnight; hits give low values; cells stimulated with P. aeruginosa culture filtrate;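 active means corrected activity change at or below -50% at 5 µM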
Peg3 prom inh-2: confirmation of Peg3 promoter inhibitors; shares compounds with Peg3 prom inh-1; HeLa PEG-Prom luciferase reporter, luminescence, overnight; inhibition, % at 20 µM; actives 84% (n = 1,300); AID 602417;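 active means at 20 µM dose, 40% or more inhibition averaged across four replicates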
Active calls of the source: *; ? = inconclusive; · = no result shown; ! = not active in a repeat.

SMILES | HIF-2a inh | CF NFkB inh | Peg3 prom inh-1 | MITF TRPM1 inh | Shn3 inh set2 | KKLEB cytotox | Peg3 prom inh-2
Cn1c(=O)c2ncn(CC(=O)NCCOc3ccccc3)c2n(C)c1=O | -13.1 | 5.1 | -14.9 | 8.8 | -9.2 | 1.9 | ·
O=C(Nc1ccccn1)c1sc2cccc(F)c2c1Cl | -129.0 | -13.4 | -141.7 | 10.5 | 2.7 | -48.5 | ·
CCCCCc1cc(=O)oc2c(C(CCN3CCN(c4ccccc4)CC3)c3ccc4c(c3)OCO4)c(OC)cc(OC)c12 (stereo not given) | 9.1 | 28.4 | -2.3 | 10.4 | 37.5 | -15.7 | ·
CCN(CC)CCN1CCN(c2cncc(-c3ccc4ccccc4c3)n2)CC1 | -20.5 | -7.6 | 70.7* | · | -22.9 | -11.6 | 89.7*
Cc1c(NC(=O)CN2C(=O)NC(C)(c3ccc(Cl)cc3)C2=O)c(=O)n(-c2ccccc2)n1C (stereo not given) | 3.4 | 9.9 | 11.0 | 3.5 | -2.3 | -11.6 | ·
CCC(=O)NC(c1ccc(C)cc1)c1ccc2cccnc2c1O (stereo not given) | 15.6 | 1.7 | 60.5* | ? | 89.8* | -2.1 | 68.5*
COc1ccc(NC(=O)CSc2ccccn2)cc1OC | -22.0 | -8.9 | -13.0 | 4.5 | 4.2 | -1.0 | ·
CC(C)N1C(=O)S/C(=C\c2ccc(-c3ccc(Cl)c(C(=O)O)c3)o2)C1=O | -180.4 | 0.4 | -187.5 | -54.8 | -72.8 | -2.7 | ·
CCCc1ccc(C(=O)O/N=C(\N)c2ccccn2)cc1 | 63.4* | 6.9 | 107.7* | 73.3* | 75.3 | -43.4 | 96.9*
NC1=NC[C@H](Cc2ccccc2)N1CCc1cc(C(F)(F)F)cc(C(F)(F)F)c1 | 3.9 | -34.1 | 84.8* | 3.4 | 0.7 | 4.2 | 53.1*
COc1ccc(CCNC(=O)CCS(=O)(=O)c2ccc3c(c2)NC(=O)C(C)S3)cc1OC (stereo not given) | -11.8 | 6.3 | 12.4 | 1.0 | -5.7 | -6.1 | ·
C=CCN=C1NN=C(c2cc(C)n(CC=C)c2C)CS1 | 58.1* | 3.6 | 74.2* | 83.8* | 71.9 | 1.0 | 82.2*
CN(Cc1ccccc1)C(=O)c1cccc(NC(=O)Cc2cccc(NC(=O)C3CCN(C(=O)c4ccccc4)CC3)c2)c1 | -8.3 | -7.6 | 12.4 | 0.2 | -19.2 | 9.8 | ·
CCN(CC)CCC(c1ccc(N(C)C)cc1)c1c(OC)cc(OC)c2ccc(=O)oc12 (stereo not given) | -2.5 | -23.0 | 13.2 | 7.9 | 15.1 | -1.3 | ·
CC(=O)Nc1ccc(NC2=CC(=O)c3ccccc3C2=O)cc1 | -159.0 | -3.0 | -187.7 | 42.5 | -73.1 | 1.0 | ·
Cc1ccc(-c2cc(NC(=O)CCl)n(-c3ccccc3)n2)cc1 | -179.8 | -48.5 | 37.2 | -12.2 | · | -13.6 | ·
NC(Cc1ccccc1)C(=O)N1CCCCC1 (stereo not given) | 11.4 | -3.5 | -3.8 | 2.9 | 2.5 | 4.8 | ·
COc1ncnc2c1ncn2CCCNCC(c1ccccc1)c1ccccc1 | -3.7 | -10.5 | -0.8 | · | 12.5 | 2.4 | ·
O=C(CCCN1C(=O)/C(=C/c2ccccc2Cl)SC1=S)NNC(=O)c1ccccc1Cl | 92.7* | 7.8 | 60.0* | 40.5 | 11.0 | 3.0 | 67.9*
O=c1[nH]c(-c2ccccc2)c(-c2ccccc2)nc1[N+](=O)[O-] | 1.7 | -2.2 | -0.3 | -14.4 | -7.2 | 3.9 | ·
CCOc1ncccc1C(=O)NNC(=O)c1cccc(S(=O)(=O)N2CCOCC2)c1 | 9.3 | -18.6 | 12.8 | -0.2 | -11.6 | 3.2 | ·
CC(=O)Nc1ccc(C(=O)CSc2nnc(-c3ccccc3F)n2CCc2ccccc2)cc1 | 13.5 | -6.9 | 7.7 | 4.5 | 7.0 | -5.5 | ·
O=C(Sc1cccc2cccnc12)c1ccccc1Br | 14.4 | 33.9 | 59.3* | 84.9* | 99.0* | 12.8 | 46.7*
CCCCCCCCNCCS(=O)(=O)NCc1ccc(OC)cc1 | -9.9 | -13.6 | 56.4* | -3.6 | -27.4 | -3.3 | 68.5*
NNC(=O)C1C(O)CCC2CN3CCc4c([nH]c5ccccc45)C3CC21 (stereo not given) | 0.0 | 5.4 | 5.1 | 0.6 | -2.3 | -4.7 | ·
SMILES | HIF-2a inh | CF NFkB inh | Peg3 prom inh-1 | MITF TRPM1 inh | Shn3 inh set2 | KKLEB cytotox | Peg3 prom inh-2
NCCc1c(-c2ccccc2)n(-c2ccccc2)c2ccccc12 | 7.5 | 16.7 | 106.8* | 44.0 | 36.4 | -13.9 | 99.3*
CC(C)Oc1ccc(S(=O)(=O)N2CCOCC2)cc1NC(=O)CN1C(=O)NC2(CCCC2)C1=O | 21.8 | 18.7 | 17.7 | 9.1 | -5.2 | 3.0 | ·
CC1(C(=O)NS(=O)(=O)c2ccc(C#N)cc2)CCN1C(=O)Cc1cccc2ccccc12 (stereo not given) | 6.5 | -3.3 | 2.7 | · | -13.8 | 0.9 | ·
Oc1cccc(C(Nc2nccs2)c2ccc3cccnc3c2O)c1 (stereo not given) | 15.7 | -4.0 | 55.7* | 47.8 | 91.1* | -4.9 | 85.5*
CC1(C(=O)NS(=O)(=O)Cc2ccccc2C(F)(F)F)CCN1C(=O)C/C=C/c1ccccc1 (stereo not given) | 3.7 | 0.6 | 5.8 | · | 8.4 | -15.6 | ·
Cn1c(=O)c2c(nc(NCCc3ccccc3)n2Cc2ccc(F)cc2)n(C)c1=O | -1.2 | 34.1 | 34.0 | 10.0 | 56.0 | -3.8 | ·
COc1ccc(/C=C2\SC(=S)N(CCCC(=O)NNC(=O)c3ccccc3O)C2=O)cc1 | 90.4* | 5.5 | 71.1* | 92.1* | 80.4 | -0.8 | 71.5*
Cc1c(C)c2cccnc2c2ncccc12 | -15.0 | 12.6 | 56.6* | 82.8* | 82.6 | -28.4 | 42.8*
Cc1cccc(NC(=O)c2oc3ccc(S(=O)(=O)N4CCOCC4)cc3c2C)c1C | 1.0 | 2.0 | 53.8* | 8.3 | 11.1 | -2.7 | 55.7*
NC(=S)NN=Cc1cc(-c2cccc(N)c2)ccn1 | -75.1 | 17.8 | 25.4 | · | 76.0 | -7.0 | ·
CCCOc1ccc(NC(=O)CC2C(=O)N(CC)C(=S)N2CCCN2CCN(Cc3ccccc3)CC2)cc1 (stereo not given) | 7.7 | -11.7 | 76.0* | 73.3* | 0.7 | -14.9 | 80.3*
COc1cc(C(=O)N/N=C(\c2ccccc2)c2ccccn2)cc(OC)c1OC | 28.9 | 15.8 | 107.0* | 78.4* | 88.6* | 1.8 | 80.7*
COc1ccc2nc(C)cc(SCC(=O)NNC(=O)COc3ccccc3)c2c1 | 18.2 | 5.8 | 2.8 | -0.7 | 18.4 | -8.7 | ·
Cc1ccc(NCCN(C)C)c2c(=O)c3cc(O)ccc3sc12 | 23.8 | -136.3 | 105.9* | 93.4* | 41.7 | -23.9 | 100.2*
Cc1ccc2nc(N(CCCN(C)C)C(=O)c3ccc4c(c3)CCCC4)sc2c1 | 3.8 | 24.1 | 107.6* | ? | 2.9 | -33.3 | 97.9*
Cc1cc(NC(c2cccnc2)c2ccc3cccnc3c2O)no1 (stereo not given) | -3.0 | -1.3 | 73.1* | 57.1 | 80.0 | 6.1 | 69.4*
